A word on the inhibition: it is how much of the control response was suppressed. A higher inhibition goes with a response far below the control.
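Also: values are averaged percent inhibition of PHKG1 kinase activity, from the GSK PKIS inhibitor-set screen.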

Phosphorylase b kinase gamma catalytic chain, skeletal muscle/heart isoform (Homo sapiens), sequence (Q16816 whole entry, looked up, canonical isoform): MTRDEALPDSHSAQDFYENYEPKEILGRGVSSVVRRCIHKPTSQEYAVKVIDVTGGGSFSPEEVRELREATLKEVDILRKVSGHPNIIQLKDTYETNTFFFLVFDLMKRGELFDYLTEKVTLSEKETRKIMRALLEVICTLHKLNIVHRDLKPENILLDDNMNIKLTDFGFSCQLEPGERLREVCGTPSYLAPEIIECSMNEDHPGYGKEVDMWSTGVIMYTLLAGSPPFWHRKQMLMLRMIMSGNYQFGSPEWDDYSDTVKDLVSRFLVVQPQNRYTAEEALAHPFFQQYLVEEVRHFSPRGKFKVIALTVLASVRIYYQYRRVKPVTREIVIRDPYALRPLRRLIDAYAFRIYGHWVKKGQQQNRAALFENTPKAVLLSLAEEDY

This experiment has as its target Phosphorylase b kinase gamma catalytic chain, skeletal muscle/heart isoform (Homo sapiens) (UniProt Q16816). As to conditions: at 0.1 µM.
Turning to `FC(F)(F)CNc1nccc(-c2cnn3ncccc23)n1`, the inhibition was 3.02%.
With `CCOc1ccc2c(-c3ccnc(Nc4cc(OC)cc(C(F)(F)F)c4)n3)cnn2n1`, the inhibition stood at 1.57%.
In the case of `CCS(=O)(=O)c1ccc(OC)c(Nc2ncc(-c3cccc(C(C)=O)c3)o2)c1`, the inhibition was determined as 1.7%.
The figure for `CS(=O)(=O)CCNCc1ccoc1-c1ccc2ncnc(Nc3ccc(OCc4ccccc4)cc3)c2c1` is 2.12%; for `NS(=O)(=O)c1cccc(N/C=C2\C(=O)Nc3ccccc32)c1` it is 7.73%.
The figure for `CCn1c(-c2nonc2N)nc2cncc(C(=O)NCCNC)c21` is 4.55%; for `CS(=O)(=O)CCNCc1ccc(-c2ccc3ncnc(Nc4ccc(OCc5cccc(C(F)(F)F)c5)cc4)c3c2)o1` it is 2.44%.
The figure for `COc1cc(N2CCN(C(C)C)CC2)ccc1Nc1nc(Nc2cccc(F)c2C(=O)O)c2cc[nH]c2n1` is 8.07%; for `O=C(O[C@H]1CN[C@H](C#Cc2cc3ncnc(Nc4ccc5c(cnn5Cc5ccccc5)c4)c3s2)C1)N1CCOCC1` it is 2.11%.
For `CS(=O)(=O)Nc1ccc(-c2cc(-c3ccccc3)cc(C(N)=O)c2N)cc1`, the inhibition amounted to 1.44%.
Take `CCS(=O)(=O)c1ccc(OC)c(Nc2ncc(-c3cccc(F)c3)o2)c1`: the inhibition was 6.05%.
The figure for `O=C1Nc2ccccc2/C1=C1\CCc2cc(O)ccc21` is 9.05%.
Regarding `Cc1ccc(-c2cc3c(NC(=O)C4CC4)ncnc3o2)cc1`, the inhibition came to 3.62%.
`CS(=O)(=O)Nc1ccc(-c2ccc3c(NC(=O)C4CC4)n[nH]c3c2)cc1` displayed an inhibition of 1.67%.
The figure for `Cn1c(-c2nonc2N)nc2cnccc21` is 1.82%; for `COc1cccc(-n2ncc3c(N/N=C/c4ccc(C(=O)NCCN(C)C)cc4)ncnc32)c1` it is 5.75%.

The values are drawn from ChEMBL document CHEMBL1961873, “Compounds: GSK PKIS; Assays: Nanosyn kinase panel” (2012).
